# Experimental data as given in PubChem BioAssay AID652154 (Broad Institute, 2013).
# In all, about 360,000 compounds went through this assay and about 4,200 (1.2%) were called active.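 Rule for the calls: active = mean replicate inhibition at least 60% with every replicate also reaching 60%; inconclusive = only one of the two criteria is met; inactive = mean below 60% and not all replicates reaching 60%.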 Shown is part of a subset that was picked to be rich in actives.
# Experiment: inhibitors of PAX8-driven TPO luciferase reporter, primary screen, RMG-I cells, single concentration (AID 652154);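 note: luciferase light reporting Pax8 driven TPO promoter activity; plate controls were median of neutral control wells for no effect and mitoxantrone controls for full effect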
# Conditions: SteadyGlo, 24 h, at 12.6 µM, hits give high values
row,Compound,inhibition
1,CN(C)C(=O)C[C@@H]1CC[C@@H](NC(=O)NC2CCCC2)[C@@H](CO)O1,-11% (inactive)
2,COc1ccccc1-c1ccc2c(c1)[C@H]1[C@H](CCN1S(=O)(=O)c1ccccc1)[C@@H](CO)N2,48.7% (inactive)
3,C/C=C/c1ccc2c(c1)O[C@@H](CN(C)CC1CCOCC1)[C@@H](C)CN([C@H](C)CO)S2(=O)=O,-8.71% (inactive)
4,COc1ccc(CN(C)C[C@H]2OCCCC[C@@H](C)Oc3ccc(NC(=O)Nc4cccc5ccccc45)cc3C(=O)N([C@H](C)CO)C[C@@H]2C)cc1,14.2% (inactive)
5,O=C(C[C@H]1CC[C@@H](NC(=O)Nc2cc(F)ccc2F)[C@@H](CO)O1)NCc1ccncn1,0.809% (inactive)
6,CN1CCN(c2ccc(NC(=O)c3ccc4c(c3)[nH]c(=O)n4Cc3ccc(F)cc3)cc2)CC1,1.33% (inactive)
7,CO[C@H]1CN(C)C(=O)c2ccc(NS(=O)(=O)c3cn(C)cn3)cc2OC[C@@H](C)N(CC2CC2)C[C@H]1C,-11.1% (inactive)
8,COc1ccccc1CCn1cnc(-c2ccccc2)c1C(C)C,14.5% (inactive)
9,C[C@@H]1CN([C@H](C)CO)C(=O)CCCn2cc(nn2)CO[C@@H]1CN(C)C(=O)Nc1ccc2c(c1)OCO2,-4.65% (inactive)
10,O=C(C[C@H]1C=C[C@H](NC(=O)CC2CC2)[C@H](CO)O1)NCc1ccc(Cl)cc1,0.511% (inactive)
11,C[C@@H]1CCCCO[C@H](CN(C)Cc2ccc(C(F)(F)F)cc2)[C@H](C)CN([C@H](C)CO)C(=O)c2cc(NC(=O)Nc3ccc(F)cc3)ccc2O1,92.5% (active)
12,Cc1cc(C(=O)NCCc2ccc(Cl)cc2)c(C)o1,-114% (inactive)
13,O=S(=O)(Cc1ccccc1)N1CCCCN2[C@@H](CO)[C@@H](c3ccc(-c4ccc(F)cc4)cc3)[C@@H]2C1,44.5% (inactive)
14,CNC(=O)C[C@H]1CC[C@@H]2[C@@H](COc3ccc(NC(=O)c4ccc(F)c(F)c4)cc3C(=O)N2C)O1,-18.3% (inactive)
15,CC(=O)N1[C@H](CNC(=O)CN(C)C)[C@H](c2ccc(C3=CCCC3)cc2)[C@@H]1CO,10.8% (inactive)
16,CC(C)NC(=O)Nc1ccc2c(c1)C(=O)N([C@H](C)CO)C[C@@H](C)[C@@H](CN(C)C(=O)c1ccncc1)OCCCC[C@H](C)O2,1.42% (inactive)
17,Cc1cccc(-n2ncc(Cl)c(Cl)c2=O)c1,99.9% (active)
18,Cc1cccc2sc(N(CCCN(C)C)C(=O)CCS(=O)(=O)c3ccccc3)nc12,95.4% (active)
19,OC[C@@H]1CN(Cc2ccc(-c3ccccc3)cc2)C[C@H](n2cnc3c(NC4CCCC4)ncnc32)O1,64.7% (active)
20,C=CCC[C@@H](Cc1ccc(F)cc1)C(=O)OC[C@H](Cc1c[nH]c2ccccc12)NC(=O)[C@@H](CC=C)CC(=O)N(CCO)Cc1ccccc1,75.3% (active)

row,Compound,inhibition
1,Cc1ccc(S(=O)(=O)Nc2cccc3c2O[C@H](CN(C)CC2CCCCC2)[C@H](C)CN([C@H](C)CO)C3=O)cc1,-4.8% (inactive)
2,Cc1noc(C)c1NC(=O)N(C)C[C@@H]1OCCCC[C@H](C)Oc2ccc(NC(=O)C3CCCCC3)cc2C(=O)N([C@H](C)CO)C[C@@H]1C,9.59% (inactive)
3,O=C(N/N=C\c1cccc(Br)c1)c1ccccc1-n1cccc1,24.9% (inactive)
4,O=C(CC1CC1)N1CC[C@@H]2[C@H](CO)Nc3ccc(-c4ccc(F)cc4)cc3[C@@H]21,14% (inactive)
5,CSc1nnc(NC(=O)c2nc(S(=O)(=O)Cc3ccc(C)cc3)ncc2Cl)s1,54.7% (inactive)
6,Cc1cccc(CS(=O)(=O)c2ncc(Cl)c(C(=O)Nc3ccc(F)cc3)n2)c1,96.3% (active)
7,O=C(C[C@H]1CC[C@H]2[C@@H](COC[C@@H](O)CN2Cc2cccc(C(F)(F)F)c2)O1)NCc1ccncc1,-1.84% (inactive)
8,O=C(C1CCOCC1)N1C[C@H]2[C@@H](c3ccccc31)[C@@H](CO)N2Cc1ccccc1F,-11.6% (inactive)
9,O=C(Cn1cnc2ccccc2c1=O)NNC(=O)c1ccccc1F,0.953% (inactive)
10,O=C(C[C@@H]1CC[C@H]2[C@@H](COC[C@@H](O)CN2Cc2nccs2)O1)NCc1ccc(-c2ccccc2)cc1,23% (inactive)
11,C[C@H]1CCCCO[C@@H](CN(C)Cc2ccc3c(c2)OCO3)[C@@H](C)CN([C@@H](C)CO)C(=O)c2cc(NC(=O)c3ccccc3)ccc2O1,10.2% (inactive)
12,O=C(N/N=C/c1ccccc1O)/C(=C/c1ccccc1)CCO,8.09% (inactive)
13,O=C(C[C@@H]1CC[C@@H]2[C@H](COC[C@@H](O)CN2Cc2ccc(F)cc2)O1)NCc1ccncn1,-11.3% (inactive)
14,COc1ccc(S(=O)(=O)N2CCCCN3[C@H](CO)[C@@H](c4ccc(C#CC(C)C)cc4)[C@H]3C2)cc1,76.3% (active)
15,Cc1ccc(C)c(OCC(=O)N2CCN(C(=O)c3ccco3)CC2)c1,64.3% (active)
16,COc1ccc(-c2ccc(C3[C@@H]4CN(S(=O)(=O)c5cn(C)cn5)C[C@H]3N4)cc2)cc1 (stereo partly specified),-15.4% (inactive)
17,O=C(C[C@@H]1C[C@@H]2c3cc(NS(=O)(=O)c4ccc(F)cc4)ccc3O[C@@H]2[C@H](CO)O1)N1CCCCC1,9.01% (inactive)
18,C[C@H]1CN([C@@H](C)CO)C(=O)c2c(c3ccccc3n2C)-c2ccccc2CO[C@@H]1CN(C)Cc1ccc2c(c1)OCCN2C,-18% (inactive)
19,Cc1cc2occ(CC(=O)NNC(=O)c3ccccc3F)c2cc1C,-1.24% (inactive)
20,Cc1ccc(C(=O)OC(C)CN2CCOCC2)cc1 (stereo unspecified),-27.6% (inactive)
